Laboratory results: PubChem BioAssay AID1159580 (chemical genetic matrix, 2015)
Out of some 5,500 compounds screened, about 2,000 (36%) were called active. Inconclusive results (about 18%) are left out. Rule as the data show it: active = normalized growth mostly below about 0.91 (no sharp cut-off); inconclusive = no clear call, values can overlap the other calls; inactive = mostly above about 0.92. The list shows a part of the results.

Test: chemical genetic growth profiling, strain panel (AID 1159580);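 also: tested at 20 µM; growth read once vehicle control cultures reached saturation at 30 °C; 1 = growth at the plate median or of vehicle wells; lower values mean less growth of the strain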
Settings: growth OD

Measured: normalized growth

c1ccc([C@H]2CN3CCSC3=N2)cc1
inactive: S. cerevisiae deletion strains, locus YJR075W, strain HOC1, stronger effect = lower value 1.01 | S. cerevisiae deletion strains, locus YKL009W, strain mrt4, stronger effect = lower value 1.01 | S. cerevisiae deletion strains, locus YKL068W, stronger effect = lower value 1.01 | S. cerevisiae deletion strains, locus YKL085W, strain MDH1 (second series), stronger effect = lower value 0.999 | S. cerevisiae deletion strains, locus YKL085W, strain MDH1, stronger effect = lower value 0.999 | S. cerevisiae deletion strains, locus YKL160W, strain elf1, stronger effect = lower value 1.01 | S. cerevisiae deletion strains, locus YKL190W, strain CNB1, stronger effect = lower value 0.998 | S. cerevisiae deletion strains, locus YKR001C, strain vps1, stronger effect = lower value 1 | S. cerevisiae deletion strains, locus YKR026C, strain gcn3, stronger effect = lower value 1.02 | S. cerevisiae deletion strains, locus YKR091W, strain srl3, stronger effect = lower value 0.993 | S. cerevisiae deletion strains, locus YLL001W, strain dnm1, stronger effect = lower value 0.99 | S. cerevisiae deletion strains, locus YLL026W, stronger effect = lower value 1.01 | S. cerevisiae deletion strains, locus YLL041C, strain sdh2, stronger effect = lower value 1.01 | S. cerevisiae deletion strains, locus YLR027C, strain aat2, stronger effect = lower value 0.99 | S. cerevisiae deletion strains, locus YLR039C, strain RIC1, stronger effect = lower value 1.02 | S. cerevisiae deletion strains, locus YLR058C, strain SHM2, stronger effect = lower value 1.01 | S. cerevisiae deletion strains, locus YLR102C, strain apc9, stronger effect = lower value 1 | S. cerevisiae deletion strains, locus YLR113W, strain HOG1, stronger effect = lower value 1.08 | S. cerevisiae deletion strains, locus YLR221C, strain rsa3, stronger effect = lower value 0.979 | S. cerevisiae deletion strains, locus YLR258W, strain gsy2, stronger effect = lower value 1.02 | S. cerevisiae deletion strains, locus YLR262C, strain YPT6 (second series), stronger effect = lower value 0.999 | S. cerevisiae deletion strains, locus YLR262C, strain YPT6, stronger effect = lower value 0.992 | S. cerevisiae deletion strains, locus YLR268W, strain sec22, stronger effect = lower value 0.993 | S. cerevisiae deletion strains, locus YLR320W, strain mms22, stronger effect = lower value 0.988 | S. cerevisiae deletion strains, locus YLR330W, strain CHS5, stronger effect = lower value 1.01 | S. cerevisiae deletion strains, locus YLR342W, strain FKS1 (second series), stronger effect = lower value 1.02 | S. cerevisiae deletion strains, locus YLR342W, strain FKS1, stronger effect = lower value 1.01 | S. cerevisiae deletion strains, locus YLR357W, strain rsc2, stronger effect = lower value 1.03 | S. cerevisiae deletion strains, locus YLR370C, strain arc18, stronger effect = lower value 0.999 | S. cerevisiae deletion strains, locus YLR371W, strain rom2, stronger effect = lower value 1.01 | S. cerevisiae deletion strains, locus YLR384C, strain iki3, stronger effect = lower value 1.01 | S. cerevisiae deletion strains, locus YLR418C, strain cdc73, stronger effect = lower value 0.984 | S. cerevisiae deletion strains, locus YML016C, strain PPZ1, stronger effect = lower value 1 | S. cerevisiae deletion strains, locus YML032C, strain rad52, stronger effect = lower value 1.02 | S. cerevisiae deletion strains, locus YML120C, strain ndi1, stronger effect = lower value 0.988 | S. cerevisiae deletion strains, locus YML124C, strain tub3, stronger effect = lower value 1 | S. cerevisiae deletion strains, locus YMR058W, strain fet3, stronger effect = lower value 1 | S. cerevisiae deletion strains, locus YMR078C, strain ctf18, stronger effect = lower value 0.996 | S. cerevisiae deletion strains, locus YMR125W, strain sto1, stronger effect = lower value 1.01 | S. cerevisiae deletion strains, locus YMR129W, stronger effect = lower value 0.996 | S. cerevisiae deletion strains, locus YMR205C, strain PFK2, stronger effect = lower value 1.02 | S. cerevisiae deletion strains, locus YMR223W, strain ubp8, stronger effect = lower value 1.01 | S. cerevisiae deletion strains, locus YMR231W, strain pep5, stronger effect = lower value 1 | S. cerevisiae deletion strains, locus YMR263W, strain SAP30, stronger effect = lower value 1 | S. cerevisiae deletion strains, locus YMR307W, strain GAS1, stronger effect = lower value 1.03 | S. cerevisiae deletion strains, locus YNL067W, strain RPL9B, stronger effect = lower value 1 | S. cerevisiae deletion strains, locus YNL071W, strain lat1, stronger effect = lower value 1.04 | S. cerevisiae deletion strains, locus YNL128W, strain TEP1, stronger effect = lower value 1.01 | S. cerevisiae deletion strains, locus YNL153C, strain GIM3, stronger effect = lower value 0.988 | S. cerevisiae deletion strains, locus YNL183C, strain NPR1, stronger effect = lower value 0.983 | S. cerevisiae deletion strains, locus YNL209W, strain ssb2, stronger effect = lower value 0.984 | S. cerevisiae deletion strains, locus YNL233W, strain BNI4, stronger effect = lower value 1.01 | S. cerevisiae deletion strains, locus YNL248C, strain rpa49, stronger effect = lower value 1 | S. cerevisiae deletion strains, locus YNL250W, strain rad50, stronger effect = lower value 1.01 | S. cerevisiae deletion strains, locus YNL271C, strain bni1, stronger effect = lower value 1.01 | S. cerevisiae deletion strains, locus YNL298W, strain CLA4, stronger effect = lower value 1 | S. cerevisiae deletion strains, locus YNL307C, strain MCK1, stronger effect = lower value 1.02 | S. cerevisiae deletion strains, locus YNL322C, strain KRE1 (second series), stronger effect = lower value 0.979 | S. cerevisiae deletion strains, locus YNL322C, strain KRE1, stronger effect = lower value 1 | S. cerevisiae deletion strains, locus YNR049C, strain mso1, stronger effect = lower value 0.994 | S. cerevisiae deletion strains, locus YNR052C, strain pop2, stronger effect = lower value 1.01 | S. cerevisiae deletion strains, locus YOL006C, strain TOP1, stronger effect = lower value 1.02 | S. cerevisiae deletion strains, locus YOL012C, strain htz1 1.06 | S. cerevisiae deletion strains, locus YOL147C, strain pex11, stronger effect = lower value 1 | S. cerevisiae deletion strains, locus YOR001W, strain rrp6, stronger effect = lower value 0.961 | S. cerevisiae deletion strains, locus YOR061W, strain CKA2, stronger effect = lower value 1 | S. cerevisiae deletion strains, locus YOR069W, strain VPS5, stronger effect = lower value 0.995 | S. cerevisiae deletion strains, locus YOR070C, strain gyp1, stronger effect = lower value 1.01 | S. cerevisiae deletion strains, locus YOR080W, strain dia2, stronger effect = lower value 0.994 | S. cerevisiae deletion strains, locus YOR083W, strain WHI5, stronger effect = lower value 0.995 | S. cerevisiae deletion strains, locus YOR106W, strain vam3, stronger effect = lower value 1.02 | S. cerevisiae deletion strains, locus YOR136W, strain idh2, stronger effect = lower value 0.997 | S. cerevisiae deletion strains, locus YOR144C, strain elg1, stronger effect = lower value 1 | S. cerevisiae deletion strains, locus YOR184W, strain ser1, stronger effect = lower value 1.02 | S. cerevisiae deletion strains, locus YOR231W, strain MKK1, stronger effect = lower value 1.05 | S. cerevisiae deletion strains, locus YOR265W, strain rbl2, stronger effect = lower value 1 | S. cerevisiae deletion strains, locus YOR270C, strain vph1, stronger effect = lower value 1.02 | S. cerevisiae deletion strains, locus YOR290C, strain snf2, stronger effect = lower value 1.01 | S. cerevisiae deletion strains, locus YOR316C, strain cot1, stronger effect = lower value 1.01 | S. cerevisiae deletion strains, locus YPL051W, strain arl3, stronger effect = lower value 1.01 | S. cerevisiae deletion strains, locus YPL055C, strain LGE1, stronger effect = lower value 0.98 | S. cerevisiae deletion strains, locus YPL078C, strain atp4, stronger effect = lower value 1.02 | S. cerevisiae deletion strains, locus YPL106C, strain sse1, stronger effect = lower value 0.999 | S. cerevisiae deletion strains, locus YPL240C, strain hsp82, stronger effect = lower value 1 | S. cerevisiae deletion strains, locus YPL241C, strain CIN2, stronger effect = lower value 1.01 | S. cerevisiae deletion strains, locus YPL256C, strain CLN2, stronger effect = lower value 1.04 | S. cerevisiae deletion strains, locus YPR119W, strain clb2, stronger effect = lower value 1 | S. cerevisiae deletion strains, locus YPR141C, strain kar3, stronger effect = lower value 0.999 | S. cerevisiae deletion strains, locus YPR163C, strain tif3, stronger effect = lower value 1 | S. cerevisiae deletion strains, locus YPR167C, strain met16, stronger effect = lower value 0.998 | S. cerevisiae deletion strains, strain wtn01, stronger effect = lower value 0.997 | S. cerevisiae strains, strain wild type, stronger effect = lower value 1
